Results from PubChem BioAssay (Tox21).
Results filed as inconclusive are left out. The source made the active and inactive calls. Unless noted, the call rests on the fitted dose curve.

What was measured:
[1] = Nuclear factor erythroid 2-related factor 2/antioxidant responsive element (Nrf2/ARE) small molecule agonists: qHTS cell viability counter screen in human keratinocytes (AID 1919968; active means well fitted curve in the direction sought with a large enough effect in the repeat runs; an effect the other way counts as inactive or inconclusive; further: nearly all actives have a fitted effect of over 55% in size)
Outline: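 Measured as CellTiter-Fluor fluorescence, this readout tracks cytotoxicity in the same wells as the ARE-luciferase screen. HaCaT reporter cells (1,500/well) received compounds after a 5 h pre-incubation and were exposed for 23 h.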

[2] = Nuclear factor erythroid 2-related factor 2/antioxidant responsive element (Nrf2/ARE) small molecule agonists: luciferase reporter gene qHTS assay in human keratinocytes (AID 1919969); further: nearly all actives have a fitted effect of over 35% in size
[3] = biological target: Gonadotropin-releasing hormone receptor (Homo sapiens) (UniProt P30968); assay: Human gonadotropin-releasing hormone receptor (GnRHR) small molecule agonists, calcium flux assay in GnRHR-HEK293 cells (AID 1920063); further: nearly all actives have a fitted effect of over 35% in size
Outline: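 Fluorescence kinetics (480 nm excitation, 540 nm emission; 3 min, 1 s steps) report calcium mobilisation in human GnRHR-HEK293 cells in agonist mode. Dye incubation: 1 h, 37 C.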

[4] = biological target: KiSS-1 receptor (Homo sapiens) (UniProt Q969F8); assay: Human kisspeptin (KISS1R) small molecule agonists, calcium flux assay in KISS1R-HEK293 cells (AID 1920064; active means well fitted curve in the direction sought with a large enough effect in the repeat runs; an effect the other way counts as inactive or inconclusive)
Outline: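 Measures KISS1R agonism through calcium-sensitive dye fluorescence in stably transfected HEK293 cells, read for 3 min after pin-tool compound delivery; 15-point titrations in triplicate.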

[5] = p53 small molecule agonists, cell-based qHTS assay with human liver microsomes (AID 1963577)
Outline: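 p53RE-bla reporter cells were pre-incubated 5 h at 37 C, then treated with compounds plus human liver microsomes (0.5 mg/mL final) and NADPH (0.5 mg/mL final) for 16 h at 37 C. Beta-lactamase activity was read by LiveBLAzer fluorescence after 2 h at room temperature.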

[6] = p53 small molecule agonists, cell-based qHTS assay with rat liver microsomes (AID 1963578)
Outline: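 p53RE-bla cells were exposed to compounds together with rat liver microsomes (0.5 mg/mL final) and NADPH (0.5 mg/mL final) for 16 h at 37 C, then read by LiveBLAzer beta-lactamase fluorescence after 2 h at room temperature.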

[7] = p53 small molecule agonists, cell-based qHTS assay with human liver microsomes: qHTS cell viability counter screen (AID 1963579); further: nearly all actives have a fitted effect of over 45% in size
Outline: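 p53RE-bla cells (4,000/well) were pre-incubated 5 h at 37 C, then given compounds in DMSO plus human liver microsomes (0.5 mg/mL final) and NADPH (0.5 mg/mL final) for 16 h at 37 C. Viability was read by CellTiter-Glo luminescence.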

[8] = p53 small molecule agonists, cell-based qHTS assay with rat liver microsomes: qHTS cell viability counter screen (AID 1963580); further: nearly all actives have a fitted effect of over 45% in size
Outline: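 Viability is assessed in parallel with the p53 reporter read: HCT-116 p53RE-bla cells receive compounds plus rat microsomes and NADPH (0.5 mg/mL final apiece), incubate 16 h at 37 C, and then CellTiter-Glo luminescence is recorded.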

[9] = p53 small molecule agonists, cell-based qHTS assay: qHTS cell viability counter screen (AID 1963581); further: nearly all actives have a fitted effect of over 45% in size
Outline: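 In the same plates used for the p53 bla reporter, HCT-116 cells given compounds for 16 h at 37 C received CellTiter-Glo; luminescence was recorded 30 min later at room temperature.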

[10] = p53 small molecule agonists, cell-based qHTS assay (AID 1963582; active means well fitted activation curve with a large enough effect in the signal ratio in the repeat runs, not every such curve was filed as active; the % refers to the signal ratio)
Outline: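 Compounds are pin-transferred in DMSO onto p53RE-bla cells and incubated 16 h at 37 C. The B/G FRET beta-lactamase substrate is then applied for 2 h at RT and fluorescence recorded.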

[11] = biological target: 5-hydroxytryptamine receptor 2A (Homo sapiens) (UniProt P28223); assay: 5-hydroxytryptamine receptor 2A (HTR2A) small molecule antagonists, cell-based qHTS assay (AID 1963586); further: nearly all actives have a fitted effect of over 45% in size
Outline: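 Antagonist-mode intracellular calcium assay: DOI (4 nM) added after 5 min compound pre-incubation at room temperature to dye-loaded HTR2A-CHO cells. Fluorescence followed for 3 min, sampled every second.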

[12] = biological target: 5-hydroxytryptamine receptor 2A (Homo sapiens) (UniProt P28223); assay: 5-hydroxytryptamine receptor 2A (HTR2A) small molecule agonists, cell-based qHTS assay (AID 1963587); further: nearly all actives have a fitted effect of over 30% in size
Outline: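 CHO cells stably expressing human HTR2A, plated 18 h, loaded with calcium dye 1 h at 37 C. Agonist mode: compounds added and intracellular calcium fluorescence recorded kinetically for 2 min at 1 sec intervals.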

[13] = biological target: Muscarinic acetylcholine receptor M1 (Homo sapiens) (UniProt P11229); assay: Cholinergic receptor muscarinic 1 (CHRM1) small molecule antagonists, cell-based qHTS assay (AID 1963588); further: nearly all actives have a fitted effect of over 40% in size
Outline: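 CHRM1-CHO calcium-flux assay, antagonist mode. Cells were seeded 18 h, dye-loaded 1 h at 37 C and given compound for 5 min at RT, then acetylcholine was added at 50nM. FDSS fluorescence was read 3 min; 15 concentrations, three runs.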

[14] = biological target: Muscarinic acetylcholine receptor M1 (Homo sapiens) (UniProt P11229); assay: Cholinergic receptor muscarinic 1 (CHRM1) small molecule agonists, cell-based qHTS assay (AID 1963589); further: nearly all actives have a fitted effect of over 35% in size
Outline: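 Each compound was tested at 15 concentrations across three independent runs on dye-loaded CHO cells stably expressing human CHRM1, reading intracellular calcium fluorescence kinetically at 1 sec intervals.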

[15] = cAMP Responsive Elements (CRE) small molecule agonists, cell-based qHTS assay (AID 1963590)
Outline: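 Cell line: CRE-bla HEK 293T; medium DMEM/10% dialyzed FBS/0.1 mM NEAA/1 mM pyruvate/25 mM HEPES; 3 h compound exposure; beta-lactamase FRET readout after 2 h substrate loading at RT.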

[16] = cAMP Responsive Elements (CRE) small molecule antagonists, cell-based qHTS assay (AID 1963591; active means well fitted inhibition curve with a large enough effect in the signal ratio in the repeat runs, not every such curve was filed as active; the % refers to the signal ratio)
Outline: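 Inhibition of NKH477-driven (0.25 uM final) CRE-beta-lactamase signal in HEK293T cells, 3 h compound exposure at 37 °C, detected by FRET substrate fluorescence.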

[17] = biological target: Beta-2 adrenergic receptor (Homo sapiens) (UniProt P07550); assay: Adrenergic beta2 receptor (ADRB2) small molecule antagonists, cell-based qHTS assay (AID 1963592); further: series mostly up to about 92 µM; nearly all actives have a fitted effect of over 50% in size
Outline: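 Cells (CHO, stable ADRB2 overexpression) incubated 18-20hr at 37C; compounds added from DMSO; agonist mix (1nM isoproterenol, 100uM IBMX, 25uM Ro-20-1724) added; 0.5hr RT; d2-cAMP and anti-cAMP-cryptate added; 1hr RT; 665/615 nm read.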

[18] = biological target: D(2) dopamine receptor (Homo sapiens) (UniProt P14416); assay: Dopamine D2 receptor (DRD2) small molecule agonists, cell-based qHTS assay (AID 1963594); further: nearly all actives have a fitted effect of over 35% in size
Outline: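 HEK293 cells stably expressing human DRD2, pre-treated with PDE inhibitor Ro20-1724 (0.1 mM final) and compound 10 min at room temperature, then stimulated with NKH477 (200nM […]) for 30 min. cAMP read by HTRF (665/620 nm).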

[19] = biological target: D(2) dopamine receptor (Homo sapiens) (UniProt P14416); assay: Dopamine D2 receptor (DRD2) small molecule antagonists, cell-based qHTS assay (AID 1963595; active means well fitted inhibition curve with a large enough effect in the signal ratio in the repeat runs, with a control signal flat; the % refers to the signal ratio)
Outline: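 Antagonist mode in DRD2-HEK293 cells: after compound addition with 0.1 mM Ro20-1724, cells received quinpirole (12 nM) and NKH477 (200 nM) for 30 min at room temperature; HTRF cAMP read after 1 h detection.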

[20] = biological target: Beta-2 adrenergic receptor (Homo sapiens) (UniProt P07550); assay: Adrenergic beta2 receptor (ADRB2) small molecule agonists, cell-based qHTS assay (AID 1963593);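 further: CHO cells stably overexpressing human ADRB2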
Outline: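 CHO cells stably over-expressing ADRB2 were plated overnight at 37C, then dosed with compounds plus a stimulation mix containing 100uM IBMX and 25uM Ro-20-1724 for 0.5hr at room temperature. cAMP was measured by HTRF competition, 1hr.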

Measured: Potency

D(2) dopamine receptor (Homo sapiens), sequence (P14416 whole entry, looked up): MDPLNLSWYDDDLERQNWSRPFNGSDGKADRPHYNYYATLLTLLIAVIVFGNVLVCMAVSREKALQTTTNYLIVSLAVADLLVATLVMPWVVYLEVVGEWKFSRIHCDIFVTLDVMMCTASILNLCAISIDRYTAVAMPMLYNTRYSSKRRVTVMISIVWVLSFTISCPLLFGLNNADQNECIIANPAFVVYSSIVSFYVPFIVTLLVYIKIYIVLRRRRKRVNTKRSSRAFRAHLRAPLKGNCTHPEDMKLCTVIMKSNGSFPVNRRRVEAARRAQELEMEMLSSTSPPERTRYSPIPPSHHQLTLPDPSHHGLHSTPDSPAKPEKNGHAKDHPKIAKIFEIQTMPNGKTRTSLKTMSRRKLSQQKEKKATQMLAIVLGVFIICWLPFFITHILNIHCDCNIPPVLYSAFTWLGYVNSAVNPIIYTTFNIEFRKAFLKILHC
5-hydroxytryptamine receptor 2A (Homo sapiens), sequence (P28223 whole entry, looked up): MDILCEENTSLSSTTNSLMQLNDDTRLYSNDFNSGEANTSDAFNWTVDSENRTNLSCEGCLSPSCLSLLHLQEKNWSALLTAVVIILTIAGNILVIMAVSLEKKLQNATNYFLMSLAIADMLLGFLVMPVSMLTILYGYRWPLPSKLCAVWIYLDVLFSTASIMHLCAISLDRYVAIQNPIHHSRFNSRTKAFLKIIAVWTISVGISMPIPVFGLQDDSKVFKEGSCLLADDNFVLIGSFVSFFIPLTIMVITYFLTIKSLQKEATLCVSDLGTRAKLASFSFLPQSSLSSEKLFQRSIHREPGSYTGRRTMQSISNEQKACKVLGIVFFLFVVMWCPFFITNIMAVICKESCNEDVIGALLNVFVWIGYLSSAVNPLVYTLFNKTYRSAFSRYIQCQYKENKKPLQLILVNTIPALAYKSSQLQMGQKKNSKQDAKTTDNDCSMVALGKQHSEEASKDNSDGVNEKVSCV
Gonadotropin-releasing hormone receptor (Homo sapiens), sequence (P30968 whole entry, looked up): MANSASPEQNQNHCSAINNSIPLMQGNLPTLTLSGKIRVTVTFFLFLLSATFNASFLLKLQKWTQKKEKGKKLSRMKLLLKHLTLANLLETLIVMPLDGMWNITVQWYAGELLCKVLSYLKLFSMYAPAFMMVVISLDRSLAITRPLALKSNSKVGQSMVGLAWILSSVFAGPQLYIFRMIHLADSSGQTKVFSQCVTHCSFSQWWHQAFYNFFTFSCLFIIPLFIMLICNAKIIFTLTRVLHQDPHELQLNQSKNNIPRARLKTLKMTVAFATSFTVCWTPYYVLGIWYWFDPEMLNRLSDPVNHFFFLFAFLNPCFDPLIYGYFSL
Muscarinic acetylcholine receptor M1 (Homo sapiens), sequence (P11229 whole entry, looked up): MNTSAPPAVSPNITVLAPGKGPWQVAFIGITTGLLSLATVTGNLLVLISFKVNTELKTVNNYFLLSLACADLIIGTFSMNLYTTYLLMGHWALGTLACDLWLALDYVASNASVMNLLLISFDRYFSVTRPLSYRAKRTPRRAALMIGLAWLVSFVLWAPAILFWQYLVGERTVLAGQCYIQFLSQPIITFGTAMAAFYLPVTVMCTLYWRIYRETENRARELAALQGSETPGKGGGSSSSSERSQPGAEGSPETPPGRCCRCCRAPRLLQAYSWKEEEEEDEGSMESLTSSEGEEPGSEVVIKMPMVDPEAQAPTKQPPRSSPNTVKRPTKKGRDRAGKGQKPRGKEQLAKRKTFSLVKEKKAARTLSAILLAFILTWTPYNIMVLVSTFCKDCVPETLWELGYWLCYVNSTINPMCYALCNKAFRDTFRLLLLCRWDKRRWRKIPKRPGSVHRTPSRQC
KiSS-1 receptor (Homo sapiens), sequence (Q969F8 whole entry, looked up): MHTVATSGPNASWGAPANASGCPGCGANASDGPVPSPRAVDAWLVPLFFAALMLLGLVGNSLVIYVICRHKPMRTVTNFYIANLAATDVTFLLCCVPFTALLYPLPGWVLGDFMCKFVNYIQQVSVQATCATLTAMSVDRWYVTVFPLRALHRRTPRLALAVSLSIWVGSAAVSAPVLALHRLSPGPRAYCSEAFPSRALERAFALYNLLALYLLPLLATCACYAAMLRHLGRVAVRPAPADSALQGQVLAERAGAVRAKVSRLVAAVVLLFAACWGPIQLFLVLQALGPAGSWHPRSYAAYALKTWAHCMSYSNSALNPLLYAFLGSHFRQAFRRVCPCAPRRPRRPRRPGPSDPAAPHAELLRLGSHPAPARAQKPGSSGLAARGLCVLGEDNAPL
Beta-2 adrenergic receptor (Homo sapiens), sequence (P07550 whole entry, looked up): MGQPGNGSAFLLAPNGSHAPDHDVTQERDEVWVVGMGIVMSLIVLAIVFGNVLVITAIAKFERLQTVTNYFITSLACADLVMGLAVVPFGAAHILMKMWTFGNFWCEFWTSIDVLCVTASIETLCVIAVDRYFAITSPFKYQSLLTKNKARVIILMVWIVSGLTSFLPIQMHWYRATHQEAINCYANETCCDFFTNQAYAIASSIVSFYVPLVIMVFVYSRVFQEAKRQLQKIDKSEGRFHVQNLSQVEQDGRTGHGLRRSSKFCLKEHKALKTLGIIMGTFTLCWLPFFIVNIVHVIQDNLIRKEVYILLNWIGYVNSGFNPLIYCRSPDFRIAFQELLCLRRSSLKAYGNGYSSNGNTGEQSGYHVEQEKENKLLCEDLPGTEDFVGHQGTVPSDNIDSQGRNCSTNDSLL

c1ccc2cnccc2c1
inactive: [1] | [2] | [3] | [4] | [5] | [6] | [7] | [8] | [9] | [10] | [11] | [12] | [13] | [14] | [15] | [16] | [17] | [18] | [19]

CC(C)(C)c1ccc(C=O)cc1
inactive: [1] | [2] | [3] | [4] | [5] | [6] | [7] | [8] | [9] | [10] | [12] | [13] | [14] | [15] | [16] | [17] | [20] | [18] | [19]

O=Cc1ccc(F)cc1
inactive: [1] | [2] | [3] | [4] | [5] | [6] | [7] | [8] | [9] | [10] | [11] | [12] | [13] | [14] | [15] | [16] | [20] | [18] | [19]

CC1(C)[C@H]2CC[C@]1(C)[C@H](O)C2
inactive: [1] | [2] | [3] | [4] | [5] | [6] | [7] | [8] | [9] | [10] | [11] | [12] | [13] | [14] | [15] | [20] | [18] | [19]

CC(C)=CCCC(C)CC=O (centres undefined)
inactive: [1] | [2] | [3] | [4] | [5] | [6] | [7] | [8] | [9] | [10] | [15] | [16] | [17] | [18]

O=C1NCCN1CCO
inactive: [1] | [2] | [3] | [4] | [5] | [6] | [7] | [8] | [9] | [11] | [12] | [13] | [14] | [15] | [16] | [17] | [20] | [18] | [19]

Clc1ccc2c(Cl)ccnc2c1
inactive: [1] | [2] | [3] | [4] | [5] | [6] | [7] | [8] | [9] | [10] | [11] | [12] | [14] | [15] | [16] | [19]

COc1cc(S(N)(=O)=O)cc(C(=O)O)c1OC
inactive: [1] | [2] | [3] | [4] | [5] | [6] | [7] | [8] | [9] | [10] | [11] | [12] | [13] | [14] | [15] | [17] | [18] | [19]

ClC(c1ccccc1)(c1ccccc1)c1ccccc1
inactive: [1] | [2] | [3] | [4] | [5] | [6] | [7] | [8] | [9] | [10] | [11] | [12] | [13] | [14] | [15] | [16] | [17] | [18] | [19]

C/C=C/CO
inactive: [1] | [2] | [3] | [4] | [5] | [6] | [7] | [8] | [9] | [11] | [12] | [15] | [16] | [17] | [18] | [19]

CC(C)(C)S
inactive: [1] | [2] | [3] | [4] | [5] | [6] | [7] | [8] | [9] | [10] | [11] | [12] | [13] | [14] | [15] | [16] | [17] | [18] | [19]

O=C1c2ccccc2CCc2ccccc21
inactive: [1] | [2] | [3] | [4] | [7] | [8] | [9] | [11] | [12] | [13] | [15] | [16] | [17] | [20] | [18] | [19]

COc1ccc(Cl)cc1C
inactive: [1] | [2] | [3] | [5] | [6] | [7] | [8] | [9] | [10] | [11] | [12] | [13] | [14] | [15] | [16] | [17] | [20] | [18] | [19]

CC1=C(C=O)C(C)(C)CC=C1
inactive: [1] | [2] | [3] | [4] | [5] | [6] | [7] | [9] | [10] | [11] | [12] | [13] | [14] | [15] | [16] | [17] | [20] | [18] | [19]

Nc1cc(-c2ccncc2)c[nH]c1=O
inactive: [1] | [2] | [3] | [4] | [6] | [7] | [8] | [9] | [10] | [15] | [16] | [17] | [20] | [19]
